In PubChem BioAssay:
Activity calls are given as the source filed them.

Legend:
[1] = system: XIP peptide (Xip251-270) binding; assay: small-molecule binders of XIP peptide, primary screen, biochemical, small-molecule microarray, fluorescence 635/667 nm, 0.1 µg/mL protein (AID 1182); conditions: fluorescent protein binding, 635 nm, higher = more signal, called active from +8 up or from −8 down
[2] = system: XIP peptide (Xip251-270); assay: small-molecule binders of XIP peptide, primary screen, biochemical, small-molecule microarray, fluorescence 635/667 nm, 0.5 µg/mL protein (AID 1183); conditions: small-molecule microarray binding, fluorescence 635 nm; higher = more signal
[3] = Plasmodium falciparum growth inhibition, primary screen, strain 3D7, DAPI fluorescence, 100 nL (AID 1184);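 further: parasites grown inside human red blood cells in medium with human serum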; conditions: P. falciparum 3D7 growth, 3 d, higher = more signal
[4] = biological target: Homeobox protein Hox-A13 (Mus musculus) (UniProt Q62424); assay: inhibitors of HoxA13-DNA binding, primary screen, biochemical, fluorescence polarization, labeled oligonucleotide (AID 1185); conditions: 15 min, higher = more signal, called active from +8 up or from −8 down
Sequence of Homeobox protein Hox-A13 (Mus musculus) (Q62424 whole entry, looked up): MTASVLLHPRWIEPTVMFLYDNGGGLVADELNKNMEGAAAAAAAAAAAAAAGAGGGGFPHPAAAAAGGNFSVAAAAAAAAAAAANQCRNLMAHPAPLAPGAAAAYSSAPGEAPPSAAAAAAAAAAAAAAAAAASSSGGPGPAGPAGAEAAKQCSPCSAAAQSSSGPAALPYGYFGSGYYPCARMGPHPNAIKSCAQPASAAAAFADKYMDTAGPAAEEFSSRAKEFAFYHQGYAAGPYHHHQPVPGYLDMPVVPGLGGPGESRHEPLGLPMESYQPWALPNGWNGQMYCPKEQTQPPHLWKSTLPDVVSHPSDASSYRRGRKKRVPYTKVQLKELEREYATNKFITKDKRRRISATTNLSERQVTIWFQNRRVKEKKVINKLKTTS

Row | Structure (SMILES) | composite z-score [1] | composite z-score [2] | z-score [3] | z-score [4]
1 | CC(CCC(=O)OC[C@H]1O[C@H](C#Cc2ccccc2)C=C[C@@H]1Oc1ccc(C)cc1)=NOC[C@@H](C)[C@H](OCc1ccccc1)C(C)C | -0.582 (inactive) | -0.693 | -0.0982 | -0.499 (inactive)
2 | CCOC(=O)CCN1C(=O)[C@H]2[C@H]3[C@H](O)[C@H](O)CC(=NNC(=O)OCC)[C@H]3CC[C@H]2C1=O | 3.24 (inactive) | -0.397 | -1.58 | -4.5 (inactive)
3 | C[C@H]1CC[C@@H](C(=O)O)N[C@@H]1c1cccc(N2CCCC2=O)c1 | 0.641 (inactive) | -0.397 | 0.752 | -0.0351 (inactive)
4 | CC(=O)OC[C@H]1O[C@H](C#CCCc2ccccc2)C=C[C@@H]1OC(C)=O | 0.22 (inactive) | 0.758 | 0.972 | -4.7 (inactive)
5 | CC(=O)OC[C@H]1O[C@H](CCON=C(C)CCN2CCCc3nc(C)c(C)cc32)C=C[C@@H]1OC(C)=O | 0.36 (inactive) | 0.651 | -1.47 | -6.43 (inactive)
6 | COc1ccc(O[C@H]2C=C[C@@H](c3ccccc3)O[C@@H]2CON=C2c3cc(OC)ccc3O[C@H](c3cccc(OC)c3)[C@H]2O)cc1 | -0.167 (inactive) | -0.338 | 0.106 | 1.67 (inactive)
7 | CC(CCN1CCCCc2nc(C)c(C)cc21)=NO[C@H](C)c1cn([C@@H]2COC[C@H]2O)nn1 | 0.641 (inactive) | 0.382 | 0.255 | -1.36 (inactive)
8 | CC(C)[C@@H](OCc1ccccc1)[C@H](C)C=NO[C@H](C)c1cn([C@@H]2COC[C@H]2O)nn1 | -0.0971 (inactive) | 0.0742 | 1.61 | -0.967 (inactive)
9 | CCN1C(=O)[C@H]2[C@H]3[C@H](O)[C@H](O)CC(=NOCC(C)C)[C@H]3CC[C@H]2C1=O | -0.583 (inactive) | -0.122 | 1.82 | 0.204 (inactive)
10 | CCc1cc2c(nc1CC)CCN(CCC(C)=NOCC[C@@H]1C=C[C@H](OC(C)=O)[C@@H](COC(C)=O)O1)C2 | -0.0297 (inactive) | 0.45 | -0.876 | -5.38 (inactive)
11 | CCN(CC)CC(O)CN1CCCCc2nc(C)c(C)cc21 (centres undefined) | -0.344 (inactive) | -0.136 | 0.694 | -1.17 (inactive)
12 | COc1ccc(O[C@H]2C=C[C@@H](c3ccccc3)O[C@@H]2CO)cc1 | 0.0493 (inactive) | 0.546 | -0.672 | -1.6 (inactive)
13 | CC(CCC(=O)OC[C@H]1O[C@H](C#Cc2ccccc2)C=C[C@@H]1Oc1ccc(C)cc1)=NOC(C)CN1CCCc2nc(C)c(C)cc21 (some centres undefined) | 0.687 (inactive) | 0.529 | -1.9 | -3.93 (inactive)
14 | CC(=O)OC[C@H]1O[C@H](C#CCC2CCCCC2)C=C[C@@H]1OC(C)=O | 0.525 (inactive) | 0.392 | 0.951 | -5.27 (inactive)
15 | COC(=O)[C@H](C)NC(=O)CCC1CC(OC(=O)NCc2ccc3c(c2)OCO3)CC2(CCCC(COC(=O)NCc3ccccc3)O2)O1 (some centres undefined) | 0.361 (inactive) | 0.554 | -1.75 | -2.47 (inactive)
16 | CCOC(=O)[C@H](Cc1ccccc1)NC(=O)CCC1CC(OC(=O)NCc2cccc3ccccc23)CC2(CCCC(COC(=O)NCCc3ccccc3OC)O2)O1 (some centres undefined) | 0.248 (inactive) | 0.374 | -1.95 | -0.95 (inactive)
17 | COc1ccc(O[C@H]2C=C[C@@H](c3ccccc3)O[C@@H]2COC(=O)NCc2cccc3ccccc23)cc1 | -0.318 (inactive) | 0.143 | -0.806 | 1.25 (inactive)
18 | Cc1ccc(C(C)C)n1C(=O)OC(C)(C)C | -0.488 (inactive) | -0.0079 | 0.271 | 0.936 (inactive)
19 | COC(=O)[C@H](C)NC(=O)CCC1CC(OC(=O)NCc2cccc3ccccc23)CC2(CCCC(COC(=O)NCCCN3CCCC3=O)O2)O1 (some centres undefined) | 1.17 (inactive) | 0.582 | -0.529 | -3.27 (inactive)
20 | CC(CCN1CCc2nc(-c3ccccc3)c(-c3ccccc3)cc2C1)=NO[C@H](C)c1cn([C@H](CO)Cc2ccccc2)nn1 | 0.899 (inactive) | 0.529 | -0.618 | -5.22 (inactive)
21 | C[C@@H]1CC[C@H]2C(=O)OC(Cc3ccccc3)CN2[C@H]1c1ccc(Br)cc1 (some centres undefined) | -0.0207 (inactive) | 0.276 | 0.695 | -3.22 (inactive)
22 | COC(=O)CC=C[C@@H](C)[C@@H](C=NOC[C@@H](C)[C@H](OCc1ccccc1)C(C)C)NS(=O)(=O)c1ccc(C)cc1 | 0.265 (inactive) | -0.0132 | -0.192 | -4.05 (inactive)
23 | C[C@]12CCC3c4ccc(OCC5CO5)cc4CCC3C1CC[C@@H]2O (some centres undefined) | 0.504 (inactive) | 0.0249 | 0.0788 | -2.47 (inactive)

Row | Structure (SMILES) | composite z-score [1] | composite z-score [2] | z-score [3] | z-score [4]
24 | CC(=O)OC[C@H]1O[C@H](CC=NOCC[C@@H]2C=C[C@H](OC(C)=O)[C@@H](COC(C)=O)O2)C=C[C@@H]1OC(C)=O | -0.0772 (inactive) | 0.677 | 0.256 | -0.963 (inactive)
25 | CO[C@@H]1[C@H](O)CO[C@H]1C=Cc1ccccc1 | -0.553 (inactive) | 0.836 | -0.703 | -3.28 (inactive)
26 | CC=CC1=C(CO)[C@H](O)[C@H]2O[C@H]2[C@@H]1O | 0.353 (inactive) | 0.374 | 0.0425 | -0.101 (inactive)
27 | O=C(NN=C1C[C@@H](O)[C@@H](O)[C@@H]2[C@@H]3C(=O)N(Cc4ccc5c(c4)OCO5)C(=O)[C@@H]3CC[C@@H]12)OCc1ccccc1 | 0.244 (inactive) | 0.0195 | -1.1 | -3.09 (inactive)
28 | CCOC(=O)[C@H](CC(C)C)NC(=O)CCC1CC(OC(=O)NCc2ccc3c(c2)OCO3)CC2(CCCC(COC(=O)NCCc3ccccc3OC)O2)O1 (some centres undefined) | 0.677 (inactive) | 0.622 | -1.88 | -3.78 (inactive)
29 | COC(=O)[C@H](C)NC(=O)CCC1CC(OC(=O)NCc2cccc3ccccc23)CC2(CCCC(COC(=O)NCCOc3ccccc3)O2)O1 (some centres undefined) | 2.12 (inactive) | 0.345 | -0.372 | -6.3 (inactive)
30 | CCN1C(=O)[C@H]2[C@@H]3C(=CC[C@H]2C1=O)C(=O)[C@H]1O[C@H]1[C@H]3O | -0.529 (inactive) | 0.568 | -1.94 | -6.04 (inactive)
31 | CCOC(=O)[C@H](CC(C)C)NC(=O)CCC1CC(OC(=O)NCCc2ccc(F)cc2)CC2(CCCC(COC(=O)NCCOC)O2)O1 (some centres undefined) | 0.0029 (inactive) | 0.39 | -1.9 | -6.12 (inactive)
32 | CCN1C(=O)[C@H]2[C@H]3[C@H](O)[C@H](O)CC(=NO[C@@H]4O[C@H](CO)[C@@H](O)[C@H](O)[C@H]4O)[C@H]3CC[C@H]2C1=O | -0.0195 (inactive) | 0.263 | -0.0716 | -0.898 (inactive)
33 | CCN1C(=O)[C@H]2[C@H]3[C@H](O)[C@H](O)CC(=NNC(=O)OCc4ccccc4)[C@H]3CC[C@H]2C1=O | -0.249 (inactive) | 0.129 | -0.114 | -1.7 (inactive)
34 | CCOC(=O)CCN1C(=O)[C@H]2[C@H]3[C@H](O)[C@H](O)CC(=NNC(=O)OCc4ccc(OC)cc4)[C@H]3CC[C@H]2C1=O | 0.353 (inactive) | 0.277 | 0.144 | -3.67 (inactive)
35 | COc1ccc2c(c1)O[C@@H](c1cccc(C(F)(F)F)c1)[C@H](O)C2=O | 0.245 (inactive) | -0.233 | 0.142 | 0.16 (inactive)
36 | CO[C@@H]1COC(=O)[C@H](COCc2ccccc2)NC(=O)CC=C[C@@H](C)[C@H](OC)COC(=O)[C@@H](C)NC(=O)CC=C[C@H]1C | 0.455 (inactive) | 0.261 | 0.591 | -1.83 (inactive)
37 | O=C1C=C[C@@H](O)[C@@H]2[C@@H]3C(=O)N(Cc4ccc5c(c4)OCO5)C(=O)[C@@H]3CC[C@@H]12 | -0.297 (inactive) | 0.228 | -0.786 | -0.416 (inactive)
38 | O=C1[C@H]2CCn3c(=O)n(-c4ccccc4)c(=O)n3[C@H]2[C@H](O)[C@@H]2O[C@H]12 | -0.0756 (inactive) | 0.614 | -0.815 | -0.418 (inactive)
39 | CC(C)=CCCC(C)=CCON=C1C[C@@H](O)[C@@H](O)[C@@H]2[C@@H]3C(=O)N([C@@H](C)c4ccccc4)C(=O)[C@@H]3CC[C@@H]12 | 0.0439 (inactive) | 0.242 | -0.81 | -1.3 (inactive)
40 | C#CCCCON=C1[C@H]2CCn3c(=O)n(Cc4cc5c(cc4Cl)OCO5)c(=O)n3[C@H]2[C@H](O)[C@@H]2O[C@H]12 | -0.18 (inactive) | 0.278 | -0.579 | -0.911 (inactive)
41 | COC(=O)C1=C(C)N(Cc2ccccc2)C2=C3C(=O)OCC[C@@H]3[C@@](O)(C(=O)OC)C(=O)N2[C@@H]1c1ccccc1 | 0.75 (inactive) | -0.189 | 0.964 | -0.987 (inactive)
42 | O=C1[C@H]2[C@H]3[C@H](O)[C@H](O)CC(=NO[C@@H]4O[C@H](CO)[C@@H](O)[C@H](O)[C@H]4O)[C@H]3CC[C@H]2C(=O)N1C[C@@H]1CCCO1 | -0.48 (inactive) | 0.184 | 0.656 | 0.594 (inactive)
43 | CO[C@H]1COC(=O)CCC[C@H](C)[C@@H](OC)COC(=O)CC=C[C@@H]1C | -0.294 (inactive) | 0.003 | -0.809 | 0.544 (inactive)
44 | COc1cccc([C@H]2Oc3ccc(OC)cc3C(=NO[C@@H](C)c3cc(-c4c(C)cc(C)cc4C)no3)[C@@H]2O)c1 | -0.294 (inactive) | 0.0817 | -0.24 | 0.621 (inactive)
45 | C[C@H]1CC[C@H]2C(=O)N[C@H](Cc3ccccc3)C(=O)N2[C@@H]1c1ccccc1 | 0.469 (inactive) | 0.647 | 0.388 | -0.879 (inactive)
46 | CCOC(=O)[C@H](CC(C)C)NC(=O)CCC1CC(OC(=O)NCCc2ccc(F)cc2)CC2(CCCC(COC(=O)NCc3cccc(C(F)(F)F)c3)O2)O1 (some centres undefined) | -0.0296 (inactive) | 0.575 | -0.748 | -6.52 (inactive)
